From PubChem
In the library only some 28% were active in any assay of this set; here they are far more common.
Plk1 PBD FP: Plk1 polo box domain binding inhibitors, primary screen, biochemical, fluorescence polarization; Serine/threonine-protein kinase PLK1 (Homo sapiens), P53350; Plk1 PBD phosphopeptide binding; inhibition, %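 (tested at about 20 µM)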; actives 0.13% (n = 97,000); in the data active = inhibition above about 34%, passing the limit was not always enough
CYP2C9 inh: blockers of cytochrome P450 2C9 activity – biochemical, luminescence, ADME assay, primary screen. P11712. CYP2C9 Supersomes, luciferin-H conversion. inhibition, % at 5 µM. actives 20% (n = 96,000). AID 777, 2007;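 active = blocking of liver enzyme CYP2C9 beyond about 50% at 5 µM, limit read from the data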
Target sequence (P11712 whole entry, looked up): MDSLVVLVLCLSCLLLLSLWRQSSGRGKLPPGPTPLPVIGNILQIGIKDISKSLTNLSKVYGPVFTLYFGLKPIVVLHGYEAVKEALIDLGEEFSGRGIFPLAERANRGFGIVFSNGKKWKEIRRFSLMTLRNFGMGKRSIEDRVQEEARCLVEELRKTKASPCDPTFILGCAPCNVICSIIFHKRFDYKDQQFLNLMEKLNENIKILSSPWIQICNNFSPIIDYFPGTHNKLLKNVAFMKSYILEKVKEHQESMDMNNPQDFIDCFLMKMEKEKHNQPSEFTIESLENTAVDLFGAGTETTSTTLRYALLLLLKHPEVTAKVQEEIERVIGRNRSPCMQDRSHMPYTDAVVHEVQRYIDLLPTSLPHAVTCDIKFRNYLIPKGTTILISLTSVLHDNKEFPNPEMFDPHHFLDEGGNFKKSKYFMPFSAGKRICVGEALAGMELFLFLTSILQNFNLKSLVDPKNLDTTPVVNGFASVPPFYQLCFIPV
CYP2C9 act: human CYP2C9 activators, primary screen, biochemical, luminescence. Cytochrome P450 2C9 (Homo sapiens), P11712. recombinant CYP2C9, luciferin-H conversion; hits give high values; factor 1 = untreated enzyme, 0 = blocked. activation factor at 5 µM. actives 1.4% (n = 96,000);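 active = activation factor of 2 or more for CYP2C9 at a 5 µM dose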;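 note: 0 = sulfaphenazole-blocked wells and 1 = vehicle-only wells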
CYP2C19 act: human CYP2C19 activators, primary screen, biochemical, luminescence; 96,000 tested, under 10 active; Cytochrome P450 2C19 (Homo sapiens), P33261; recombinant CYP2C19, luciferin-H EGE luminescence; hits give high values; 0 = fully inhibited enzyme, 1 = untreated enzyme; AID 1025, 2008; activation factor at 5 µM;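 active = activation factor of at least 2 at 5 µM in the primary screen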;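 note: 0 = wells with 2.5 mM tranylcypromine and 1 = vehicle-only wells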
CYP2C19 inh: blockers of cytochrome P450 2C19 activity – biochemical, luminescence, ADME assay, primary screen | P33261 | CYP2C19 Supersomes, luciferin-H EGE luminescence, 30 min | inhibition, % at 5 µM | actives 21% (n = 96,000);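 active = CYP2C19 inhibition above a set limit at 5 µM in the primary screen, cut at about 50% in these data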;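 note: plate controls were negative control wells for no effect and 2.5 mM tranylcypromine positive control for full effect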
PLK1 inh: human PLK1 kinase inhibitors, primary screen, biochemical, TR-FRET; Serine/threonine-protein kinase PLK1 (Homo sapiens), P53350; recombinant PLK1 kinase, TR-FRET peptide phosphorylation; inhibition, % at 10 µM; actives 0.53% (n = 97,000); AID 619, 2007;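 active = inhibition of 50% or more in the single-concentration screen; inactive = inhibition below 50%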;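 note: 0% = DMSO max control and 100% = H-89 dihydrochloride min control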
* marks the source's active call; other numbers are inactive results; / = no result shown.

SMILES	Plk1 PBD FP	CYP2C9 inh	CYP2C9 act	CYP2C19 act	CYP2C19 inh	PLK1 inh
Cc1ccc(S(=O)(=O)CC(c2ccccc2)N2CCOCC2)cc1 (centres undefined)	16.8	-1.4	1	0.4	56.8*	-11.4
CCCn1c(=O)[nH]c(=O)c2c1nc(-c1ccc(OC(F)F)c(OC)c1)n2CCOC	8.0	53.9*	0.5	0.6	44.8	-9.9
CC(C)(C)OC(=O)N1CC(O)CC1C(=O)OCC(=O)c1ccccc1 (centres undefined)	-29.4	/	/	/	/	-6.3
CC(=O)Nc1sc(C)c(C)c1C(=O)OC1CCOC1=O (centres undefined)	9.9	77.2*	0.2	0.4	55.3*	-10.5
Cc1cc(C)n2c3c(c(C#N)c2n1)CCCC3	-12.1	2.9	1	0.9	8.2	-13.8
Cc1noc(NS(=O)(=O)c2ccc(NC(=O)CS(=O)(=O)c3ccccc3)cc2)c1C	3.2	53.7*	0.5	1.1	-8.2	-5.2
O=C(C1CCN(S(=O)(=O)c2cccc3nsnc23)CC1)N1CCCc2ccccc21	3.4	4.2	1	0.9	11.1	-4.2
COc1ccc(Cn2nnnc2C(c2cc3ccc(OC)cc3[nH]c2=O)N2CCC(C)CC2)cc1 (centres undefined)	-16.0	23.4	0.8	0.8	24.2	9.2
CCSc1nnc(NC(=O)COc2ccc3ccccc3c2)s1	0.9	68.1*	0.3	0.4	60.3*	-33.4
Cc1nn(Cc2ccccc2)c(C)c1C(=O)OCC(=O)c1cc(C)n(CC(F)(F)F)c1C	-12.2	9.8	0.9	0.5	53.1*	-11.9
COc1ccc(Cl)cc1NC(=O)Cn1cccc1	-16.4	-178.2	2.8*	0.6	36.3	-6.2
CCOC(=O)c1sc(C)c2c1NC(C)(c1cccs1)NC2=O (centres undefined)	-18.3	62.7*	0.4	0.7	31.2	-8.6
CN(CC(=O)Nc1sccc1C#N)C1CCCCC1	19.5	/	/	/	/	10.2
COc1ccccc1NC(=O)CN1CCN(c2ccccn2)CC1	-21.5	/	/	/	/	-6.5
N#CC1=C(SCC(=O)NC2CCCCC2)NC(=O)CC1c1ccco1 (centres undefined)	-5.5	58.7*	0.4	0.3	72.1*	-2.4
Cc1ncsc1C(=O)NCc1ccc(N2CCCC2=O)cc1	-33.2	5.5	0.9	1.1	-11.4	-7.0
CC(C)CCN(C(=O)CNC(=O)c1ccco1)C(C(=O)NC1CCCCC1)c1ccco1 (centres undefined)	38.7	51.4*	0.5	0.3	70.1*	-9.5
O=C(CSc1nc2ccccc2c(=O)n1NC(=O)Cc1ccccc1)NCc1ccco1	4.1	88.1*	0.1	0.8	15.8	-9.0
CCOC(=O)N1CCN(c2c(N3CCN(c4cccc(C(F)(F)F)c4)CC3)c(=O)c2=O)CC1	-2.6	-2.5	1	1	-0.1	-7.8
CC1CCCN(Cc2nc3c(c(=O)n(C)c(=O)n3C)n2CCCc2ccccc2)C1 (centres undefined)	4.4	62.1*	0.4	0.9	10.7	-5.4
COc1ccccc1Cn1c(=O)c2ccccc2n2c(Sc3ncnc4sccc34)nnc12	7.6	57.4*	0.4	0.4	60.7*	-9.1
Cc1ccc(CN=Cc2[nH]c3ccc(Br)c(Cl)c3c2O)cc1	-107.5	45.5	0.5	0.8	20.3	-16.4
Cc1ccccc1NC(=O)Cn1c(C)nc2ccc(NC(=O)C3CC3)cc2c1=O	5.0	36.5	0.6	0.9	5.1	-3.8
O=C(CSc1nc2ccccc2s1)NCCOc1ccc(Cl)cc1	-14.9	39.6	0.6	0.6	37.9	-12.6
CC1Cc2ccccc2C(=O)N1 (centres undefined)	29.8	-8.1	1.1	1.1	-9.0	3.0
SMILES	Plk1 PBD FP	CYP2C9 inh	CYP2C9 act	CYP2C19 act	CYP2C19 inh	PLK1 inh
OCCSc1ncnc2c1oc1ccccc12	-29.5	22.5	0.8	0.8	21.7	-7.3
Nc1nc2ccc(Oc3ccccc3)cc2s1	0.1	71.1*	0.3	0.3	67.5*	-16.8
CSc1nnc(-c2cc3ccccc3cc2O)n1C	-29.3	12.1	0.9	0.9	5.9	-3.6
N#Cc1nc(COc2ccc(Br)cc2)oc1N1CCN(Cc2ccccc2)CC1	-7.7	55.6*	0.4	0.8	17.3	-0.4
O=C(COc1ccc(S(=O)(=O)NCc2ccccc2)cc1)NCC1CCCO1 (centres undefined)	19.4	5.2	0.9	1	-1.7	-2.2
CC1CN(C2CCN(S(=O)(=O)Cc3ccccc3)CC2)CC(C)O1 (centres undefined)	0.2	2.3	1	1.1	-8.8	-20.0
O=C1CC(N2CCN(C/C=C/c3ccccc3)CC2)C(=O)N1Cc1cccs1 (centres undefined)	16.4	35.8	0.6	0.4	55.0*	-9.6
Cn1c(=O)c2c(ncn2CC(O)CNc2ccc(Br)cc2)n(C)c1=O (centres undefined)	16.4	46.0	0.5	0.3	74.6*	3.6
CCOC(=O)C1CCN(C(=O)CN(c2ccc(OC)c(OC)c2)S(=O)(=O)c2ccccc2)CC1	/	41.8	0.6	0.8	21.6	/
CC(=O)Nc1ccc(S(=O)(=O)NCCSCc2c(Cl)cccc2Cl)cc1	3.6	76.8*	0.2	0.3	73.1*	-5.3
CCOC(=O)NC(=O)CSc1nnnn1-c1ccc(Cl)cc1	1.1	/	/	/	/	-14.1
CCn1nnnc1SCC(=O)N1CCCc2ccccc21	-1.7	/	/	/	/	-8.1
Cc1ccc(C)c(S(=O)(=O)Nc2ccc(S(=O)(=O)Nc3onc(C)c3C)cc2)c1	1.2	70.9*	0.3	0.9	13.7	5.8
O=C(OCn1nnc2ccccc2c1=O)c1ccc2ccccc2n1	-12.6	-25.8	1.3	1.1	-7.2	-5.6
COc1ccccc1CCn1c(N)c(C#N)c2nc3ccccc3nc21	-5.8	55.4*	0.4	0.6	38.4	-10.8
N#C/C(=C\c1ccc(Cl)cc1)c1nc2ncccc2[nH]1	34.1	60.7*	0.4	0.9	14.7	13.8
CCOc1ccc(C(=O)Nc2cnn(Cc3ccc(Cl)c(Cl)c3)c2)cc1	17.6	20.0	0.8	0.6	36.4	5.0
O=C(NCc1cccs1)c1cc2c(s1)CCCC2	-33.6	52.5*	0.5	0.4	63.7*	-3.1
O=C(c1ccc(Cl)c(Cl)c1)c1cc(-c2ccccn2)c(N2CCOCC2)s1	5.5	65.3*	0.3	0.7	29.5	-15.1
CCS(=O)(=O)c1ccc(O)c(N2C(=O)C3C4C=CC(C4)C3C2=O)c1 (centres undefined)	-1.9	-4.3	1	1	-2.7	-4.9
COC(=O)c1ccc(CSc2nc3scc(-c4cccs4)c3c(=O)[nH]2)o1	5.0	57.2*	0.4	0.8	24.5	-9.1
CCN1C(=O)c2cccc3c(S(=O)(=O)NCc4ccco4)ccc1c23	-4.4	/	/	/	/	-19.3
